We go through 60 compounds from PubChem BioAssay AID2685 (National Center for Advancing Translational Sciences (NCATS), 2010).

Hit rate of the full screen: of about 320,000 compounds, about 2,100 (0.66%) were called active. Inconclusive results (about 53%) are left out. The sample holds actives, similar compounds and a random draw of the others, so the mix is not that of the screen. The call rests on the fitted dose curve; in most records, active means well fitted inhibition curve with a large enough effect in the signal ratio, with a control signal flat (not every such curve was filed as active); inconclusive means small, poorly fitted or top-dose-only effect, or effect the other way, or a change in a side signal; inactive means flat fitted curve, though single readings scatter; the % refers to the signal ratio.
Potency means the concentration at half of the fitted maximal effect.

This experiment can be described thus: qHTS Assay for Lipid Storage Modulators in Drosophila S3 Cells.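 On cell number change: cells counted by Cell Tracker Red CMTPX staining in the red channel.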 On lipid storage change, negative = inhibition: on the % scale 0 is the no-effect control and ±100 the full control effect. Conditions: BODIPY lipid droplet fluorescence, 18-24 h, cells fed with added oleic acid; cell number change: measured here: cell count max response; series mostly up to 46.1 µM; lipid storage change, negative = inhibition: at the top concentration. The essentials: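 Laser-scanning cytometry quantifies lipid droplet accumulation (500–530 nm total intensity; droplet/cell object ratio) in oleic acid-fed (400 uM added) Drosophila S3 cells treated with a concentration series. 20 uM Triacsin C defined 100% inhibition.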
(In qHTS, concentration-response curves come from the screen itself.)
As for `N#C/C(=C/c1ccc(OCc2ccc(C(=O)O)cc2)cc1)C(=O)Nc1ccccc1`, the “lipid storage change, negative = inhibition” value is 0.353% (inactive) and the cell number change is 14.9%.
For the compound `O=C(NCCOC(=O)C1COc2ccccc2O1)C1COc2ccccc2O1` (configuration not stated), the “lipid storage change, negative = inhibition” value is -28.4% (inactive).
As for `CN(Cc1ccccc1)C(=O)COC(=O)c1ccc2ccccc2n1`, the “lipid storage change, negative = inhibition” value is 8.38% (inactive) and the cell number change is 15.9%.
Take `COC(=O)CSc1n[nH]c(=S)s1`: the “lipid storage change, negative = inhibition” value is -3.44% (inactive) and the cell number change is -9.98%.
As for `CCCNC(=O)CCCCn1c(=S)[nH]c2c([nH]c3ccc(OC)cc32)c1=O`, the “lipid storage change, negative = inhibition” value is -8.43% (inactive) and the cell number change was 24.9%.
Take `O=[N+]([O-])c1ccccc1S(=O)(=O)N1CCCCC1`: the Potency is 3.66 µM (active).
Turning to `CCCCC(=O)Nc1ccc(NC(=O)c2cnccn2)cn1`, the “lipid storage change, negative = inhibition” value was -6.31% (inactive) and the cell number change was 3.06%.
Consider `Cc1ccccc1OCC(=O)OCC(=O)N1CCCc2ccccc21`, for which the compound was classed as inactive.
For the compound `Cc1ccc(C(=O)Nc2ccccc2C(=O)NC(Cc2c[nH]c3ccccc23)C(=O)O)cc1` (configuration not stated), the “lipid storage change, negative = inhibition” value is -2.03% (inactive) and the cell number change was 14.2%.
For the compound `Cc1cc(F)ccc1S(=O)(=O)N1CCCOC1CNC(=O)C(=O)NC1CCCC1` (configuration not stated), the “lipid storage change, negative = inhibition” value is -1.42% (inactive) and the cell number change was 13.2%.
Turning to `Cc1ccc(/C=C2\S/C(=N/S(=O)(=O)c3cccs3)NC2=O)cc1`, the “lipid storage change, negative = inhibition” value is 6.03% (inactive) and the cell number change came to 3.91%.
Consider `O=C(Sc1ccccc1)c1cccc(Cn2cc(C(F)(F)F)ccc2=O)c1`, for which the call was inactive and the cell number change was 1.6%.
Take `COc1cc2c(cc1OC)CN(c1ccc3ccccc3n1)CC2`: the Potency was 14.6 µM (active) and the cell number change was -10.9%.
As for `Cc1nc2ccc(NS(=O)(=O)c3ccc(F)cc3F)cc2s1`, the Potency was 13 µM (active) and the cell number change was -1.41%.
`CCC1Sc2ccc(S(=O)(=O)CCC(=O)Nc3ccc(OC(F)(F)F)cc3)cc2NC1=O` (configuration not stated): the call was inactive and the cell number change was 2.14%.
With `CCc1nn(CC(=O)NCCCN(CC)CC)c(=O)c2cc3sc(C)cc3n12`, the “lipid storage change, negative = inhibition” value is 11% (inactive) and the cell number change is 7.9%.
As to `CN(CCCC1CCCC1)C(=O)c1cc(COc2c(F)cccc2F)on1`, the Potency was 5.8 µM (active) and the cell number change was -27.2%.
On to `CCOc1ccc(CCNC(=O)c2nnc(Cc3ccc(F)cc3)o2)cc1OCC`, for which the “lipid storage change, negative = inhibition” value is 5.14% (inactive) and the cell number change is -1.72%.
For `CN(C)S(=O)(=O)Nc1cc(Cl)cc(Cl)c1`, the Potency was 18.4 µM (active) and the cell number change is -41.2%.
With `COC(=O)C1=C(C)N(Cc2ccccc2)C(=NCc2ccccc2)N[C@H]1c1cccc(F)c1`, the “lipid storage change, negative = inhibition” value was -22.4% (inactive) and the cell number change turned out to be -6.29%.
On to `Cc1ccc(NC(=O)NCc2cccn2C)cc1C`, for which the “lipid storage change, negative = inhibition” value was 6.76% (inactive) and the cell number change was 7.96%.
As to `CN(C)S(=O)(=O)Nc1cc(F)cc(F)c1`, the “lipid storage change, negative = inhibition” value is -32.6% (inactive) and the cell number change came out at -8.31%.
In the case of `Cc1ccc(-c2cc(C(=O)NCCCN3CCCC3)c3ccccc3n2)cc1C`, the “lipid storage change, negative = inhibition” value was -11.6% (inactive).
For the compound `CCCOC(=O)c1ccc(NC(=O)C2C3CCC(C3)C2C(=O)O)cc1` (configuration not stated), the “lipid storage change, negative = inhibition” value was 13.5% (inactive) and the cell number change amounted to 2.97%.
`CCOC(=O)CCc1c(C)nc2cc(-c3ccc(F)cc3)[nH]n2c1=O`: the “lipid storage change, negative = inhibition” value was -1.04% (inactive) and the cell number change is -12%.
The matching figures for `CC(C)CN1CCN(Cc2cccn2-c2ccc(Cl)cn2)CC1CCO` (configuration not stated): 5.56% (inactive) and 10.5%.
The matching figures for `Cc1ccc(C2(c3noc(CN4C[C@@H](C)O[C@@H](C)C4)n3)CCCC2)cc1`: -0.0819% (inactive) and -4.24%.
For `O=C(CC(=O)NN=C1CCCC1)NCCc1ccccc1`, the “lipid storage change, negative = inhibition” value was -9.12% (inactive) and the cell number change amounted to 12%.
Take `CCCCc1cc(=O)oc2cc(OCC(=O)NC(Cc3c[nH]c4ccc(O)cc34)C(=O)O)ccc12` (configuration not stated): the “lipid storage change, negative = inhibition” value is -8.02% (inactive) and the cell number change was -11.2%.
As for `CC(=O)c1cccc(NC(=O)c2ccc(C(=O)Nc3cccc(C(C)=O)c3)nc2)c1`, the “lipid storage change, negative = inhibition” value was -11.2% (inactive) and the cell number change was determined as 0.877%.
For `CN(c1ccccc1)S(=O)(=O)c1ccc(C(=O)NCc2ccccc2F)cc1`, the Potency is 13 µM (active) and the cell number change was determined as -21.4%.
`O=C(N=Nc1c(O)[nH]c2ccccc12)c1cccs1`: the “lipid storage change, negative = inhibition” value was -1.98% (inactive) and the cell number change is -7.18%.
On to `Nc1c(C(=O)Nc2ccccc2)sc2nc3c(c(-c4ccco4)c12)CCCC3`, for which the “lipid storage change, negative = inhibition” value was 12.6% (inactive) and the cell number change is -3.84%.
For the compound `O=C(CCCCCNC(=O)c1ccccc1)N/N=C/c1ccco1`, the compound was called inactive.
For the compound `Fc1cnc(N2CCOCC2)nc1N1CCc2ccccc21`, the “lipid storage change, negative = inhibition” value was 1.02% (inactive) and the cell number change is -10.6%.
As to `CCc1nnc(NS(=O)(=O)c2ccc(NC(=O)c3ccco3)cc2)s1`, the “lipid storage change, negative = inhibition” value is -9.02% (inactive) and the cell number change is -17.4%.
`CSc1ccc(-c2nc(CSCC(=O)NCCCN3CCCC3=O)c(C)o2)cc1`: the Potency was 1.84 µM (active).
For `CCCC(=O)NC(=S)Nc1ccc(C(C)=O)cc1`, the “lipid storage change, negative = inhibition” value is -28.1% (inactive) and the cell number change is -4.91%.
As for `Cc1ccc(CNC(=O)C2(C)Oc3ccccc3NC2=O)cc1` (configuration not stated), the “lipid storage change, negative = inhibition” value is 18.2% (inactive) and the cell number change is -6.1%.
As for `O=C(CCn1[nH]c(=O)c2ccccc2c1=O)NCCO`, the Potency was 11.6 µM (active) and the cell number change is 1.53%.
Turning to `CC(=O)Nc1ccc(OCC(=O)N2CCC(Cc3ccccc3)CC2)cc1`, the “lipid storage change, negative = inhibition” value was -0.754% (inactive) and the cell number change is -1.18%.
In the case of `COc1ccccc1N1CCN(C(=O)C(=O)c2cn(CC(=O)N3CCCC3)c3ccccc23)CC1`, the “lipid storage change, negative = inhibition” value is -17.6% (inactive) and the cell number change was -2.59%.
For `O=[N+]([O-])c1ccc(N2CCN(S(=O)(=O)Cc3ccccc3)CC2)cc1N1CCOCC1`, the outcome was inactive.
For the compound `COc1ccc(-c2cc(C)no2)cc1S(=O)(=O)N(C)c1ccc(C)cc1`, the compound was classed as inactive and the cell number change is -26.4%.
As for `O=C(NCc1ccc2[nH]c3c(c2c1)CCCC3)c1ccc(S(=O)(=O)N2CCCCC2)cc1`, the “lipid storage change, negative = inhibition” value is 1.09% (inactive) and the cell number change was -10.5%.
`CCOC(=O)C1=C(CN2CCN(C(=O)c3ccco3)CC2)NC(=O)NC1c1ccc(OC(C)C)cc1` (configuration not stated): the Potency was 18.4 µM (active) and the cell number change is -20.3%.
As for `CCc1cc(C(=O)Nc2nc(-c3ccccn3)cs2)sc1C`, the Potency was 5.17 µM (active) and the cell number change was 3.52%.
In the case of `COC(=O)[C@H](CC(C)C)NC(=O)CCc1nnc(COc2ccccc2)o1`, the Potency was 18.4 µM (active) and the cell number change was -24.9%.
As to `Cc1cc(C)c2c(=O)cc(C(F)(F)F)oc2n1`, the “lipid storage change, negative = inhibition” value was 9.56% (inactive) and the cell number change was 15.1%.
For `CCc1noc(C)c1C(=O)Nc1ccccc1N1CCOCC1`, the outcome was inactive.
Regarding `Cc1cc(-c2nnc(CCC(=O)N(C)CCc3ccccc3)o2)no1`, the “lipid storage change, negative = inhibition” value was -5.76% (inactive) and the cell number change is 4.46%.
On to `CCC(Sc1nc2ccccc2o1)C(=O)O` (configuration not stated), for which the “lipid storage change, negative = inhibition” value is 1.03% (inactive) and the cell number change is 11.5%.
On to `Cc1cc2ccccn2c1C(C[N+](=O)[O-])c1ccc(N(C)C)cc1` (configuration not stated), for which the “lipid storage change, negative = inhibition” value is 7.67% (inactive) and the cell number change was 12.9%.
On to `CC(C)Oc1ccccc1C(=O)NC(CO)C(=O)O` (configuration not stated), for which the compound was called inactive and the cell number change is -13.9%.
For the compound `O=C1CN(C(=O)CNC(=O)c2cccc(Cl)c2)c2ccccc2N1`, the “lipid storage change, negative = inhibition” value was 0.224% (inactive) and the cell number change was 17%.
With `S=C(Nc1ccc(Cl)cc1)NN1CCOCC1`, the “lipid storage change, negative = inhibition” value is -0.69% (inactive) and the cell number change was -1.28%.
Turning to `COCC(=O)Nc1cc(C(=O)NCC(C)C)ccc1Cl`, the “lipid storage change, negative = inhibition” value is 12.1% (inactive) and the cell number change was 4.26%.
In the same order, the values of `Nc1c(O)ccc2c1C(=O)c1ccccc1C2=O` are -9.3% (inactive) and -17.1%.
Consider `CC(=O)N1CCC(N2CCN(c3ccccc3F)CC2)CC1`, for which the “lipid storage change, negative = inhibition” value is -6.18% (inactive) and the cell number change worked out at -0.227%.
With `CCOc1cc(C(c2c(C)[nH][nH]c2=O)c2c(C)[nH][nH]c2=O)ccc1OS(=O)(=O)c1ccccc1`, the Potency is 29.1 µM (active) and the cell number change was determined as -2.58%.
